Cruzain inh noDet = blocks cruzain activity in detergent-free assay; P25779; purified cruzain, Z-FR-AMC fluorescence, no detergent; Potency, µM, for inactives: max response, negative = inhibition, most hits filed as inhibitors; 200,000 tested, 2.3% active;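 also: plate controls were enzyme without inhibitor for no effect and buffer without enzyme for full effect; nearly all actives have a fitted effect of over 40% in size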
Target sequence (P25779 123-467 limits assumed): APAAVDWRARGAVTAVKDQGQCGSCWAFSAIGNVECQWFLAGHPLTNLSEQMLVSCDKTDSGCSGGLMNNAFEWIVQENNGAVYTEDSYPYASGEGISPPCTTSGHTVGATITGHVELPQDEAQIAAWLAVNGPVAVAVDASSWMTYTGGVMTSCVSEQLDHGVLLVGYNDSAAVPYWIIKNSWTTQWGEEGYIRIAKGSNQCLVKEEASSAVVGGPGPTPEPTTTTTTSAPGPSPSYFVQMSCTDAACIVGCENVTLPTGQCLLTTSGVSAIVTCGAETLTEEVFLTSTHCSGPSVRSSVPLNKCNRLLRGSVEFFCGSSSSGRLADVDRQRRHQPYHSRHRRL
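Purified cruzain at 1.5 nM, pre-incubated 15 min with compound at room temperature in 100 mM sodium acetate pH 5.5, 5 mM DTT, 0.00005% Triton X-100. Reaction started with 2 uM Z-FR-AMC; AMC fluorescence increase over 60 s gives rate.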
Cruzain Triton = inhibitors of Trypanosoma cruzi cruzain with detergent. P25779. purified cruzain, Z-FR-AMC fluorescence, 0.01% Triton. Potency, µM, inactives show max response, negative = inhibition, most hits filed as inhibitors. 200,000 tested, 0.43% active;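 also: plate controls were neutral wells for no effect and buffer without enzyme for full effect; nearly all actives have a fitted effect of over 40% in size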
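Enzyme 1.5 nM, Z-FR-AMC 2 uM, NaOAc 100 mM pH 5.5, DTT 5 mM, Triton X-100 0.01%; 15 min RT compound preincubation; kinetic ex360/em450, 60 s delta.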
The depositor's hits bear a star; ? = inconclusive. A selection: hits, their analogues and other compounds. The true share with any hit is near 2.4%. Calls follow the shape of the dose curve; as a rule, active = well fitted curve in the direction sought with a large enough effect; inconclusive = small, poorly fitted or top-dose-only effect, or another doubt; inactive = no such curve, though single readings can be large; an effect the other way counts as inactive or inconclusive. Potency is read from the fitted curve at half-maximal effect.

SMILES | Cruzain inh noDet | Cruzain Triton
O=C1CCSc2ccc(S(=O)(=O)Nc3cccc(C(F)(F)F)c3)cc2N1 | 10.5% | -12.0%
Cc1ccc(CNC(=O)CN2C(=O)C3(SCC(=O)N3c3cc(C)cc(C)c3)c3ccccc32)cc1 (stereo not given) | -26.4% | -4.9%
CS(=O)(=O)Nc1cccc(-c2cncnc2NCc2ccccc2)c1 | -2.5% | 7.8%
c1ccc(N2CCN(c3nc4cc5c(cc4s3)OCO5)CC2)cc1 | 12.6µM* | -5.0%
O=C(/C=C/c1ccccc1)Nc1nc(-c2cccs2)ns1 | 20µM* | -0.1%
CCN(CC)c1ccc(NC(=O)/C=C/c2cc(Br)ccc2OC)cc1 | 25.1µM* | -3.6%
N=c1oc2cc(O)ccc2cc1C(=O)Nc1nc2ccccc2s1 | 20µM* | 12.6µM*
Cc1nn(-c2ccccc2)c(N2CCCC2)c1/C=N/Nc1ccc(S(=O)(=O)Nc2ccccc2)cc1[N+](=O)[O-] | ? | 5.1%
CCc1cccc(NC(=O)c2ccc(CN3C(=O)C(C)=C(c4ccc(OC)cc4)S3(=O)=O)cc2)c1 | 25.1µM* | -7.1%
CC1=C(C(=O)Nc2ccc(C)cc2C)C(c2cc(Br)ccc2F)n2ncc(C(=O)Nc3ccc(C)cc3)c2N1 (stereo not given) | -28.8% | -0.7%
COc1cccc(-n2cc(C(=O)NCCc3cccc(C)c3)c3ccccc3c2=O)c1 | 13.8% | -4.3%
COc1cccc([C@@H]2Oc3ccc(OC)cc3C(=O)[C@H]2OC(=O)NC2CCCC2)c1 | 0.5% | -1.0%
Cc1ccc(NC(=O)N2CCc3c(sc4c3CCCC4)C2c2ccccc2)cc1F (stereo not given) | 7.94µM* | -1.3%
CCS(=O)(=O)NCCc1sc2nc(-c3ccc(OC)cc3)nn2c1C | -0.5% | -2.1%
CCC(=O)Nc1ccc(NC(=O)CSc2nc3cc4c(cc3cc2C)CCC4)cc1 | 25.1µM* | 5.7%
CNC(=O)c1cnc2sc(N3CCCCCC3)nn2c1=O | -6.0% | 3.9%
Clc1ccccc1-c1nnc2sc(-c3ccc(Br)o3)nn12 | -12.6% | -4.9%
CCCN(CCC)S(=O)(=O)c1ccc(C(=O)Nc2cccc(-c3nc4ccccc4[nH]3)c2)cc1 | 7.94µM* | -1.3%
COc1ccc(/C=N/NC(=O)CCSc2nc3ccccc3s2)cc1OC | ? | -9.5%
COc1cccc(-c2cc(C(=O)Nc3ccc4c(c3)OCCO4)c3ccccc3n2)c1 | ? | -7.3%
CCCS(=O)(=O)N1CCC(n2c(C)nc3cccnc32)CC1 | -5.3% | 1.5%
CC(=O)c1c(C)[nH]c(C(=O)COC(=O)CNS(=O)(=O)c2ccccc2)c1C | -24.3% | -16.9%
COc1c(Cl)cc(C(=O)Nc2cccc(-c3nc4ccccc4[nH]3)c2)cc1Cl | ? | -1.7%
O=C(COc1cccc(Cl)c1)Nc1nc(-c2ccc(S(=O)(=O)N3CCOCC3)cc2)cs1 | 12.6µM* | 1.2%
Nc1c(-c2cccs2)cnn1-c1nc(-c2ccc(Cl)cc2Cl)cs1 | 25.1µM* | 0.0%
SMILES | Cruzain inh noDet | Cruzain Triton
CCNc1cc(N2CCN(S(=O)(=O)c3ccc4c(c3)CCCC4)CC2)ccc1[N+](=O)[O-] | 5.01µM* | -2.3%
COc1ccccc1NS(=O)(=O)c1ccc(N/N=C/c2c(C)nn(-c3ccccc3)c2N2CCCC2)c([N+](=O)[O-])c1 | 3.16µM* | -1.4%
CCOc1ccc(S(=O)(=O)N2CCC(n3c(C)nc4cccnc43)CC2)cc1 | 17.7% | -3.0%
Cc1cc(C(=O)CSc2nnc(N)s2)c(C)n1CCc1ccc(F)cc1 | 15.8µM* | 3.4%
CCOc1ccccc1NC(=O)CN1C(=O)CC(c2ccco2)Sc2ccccc21 (stereo not given) | -16.1% | -9.7%
CCc1ccc2oc(C(=O)N(Cc3ccc(N(C)C)cc3)Cc3ccco3)c(C)c2c1 | ? | -6.8%
O=C(Nc1cc(Cl)ccc1Cl)c1ccc(-c2ccccc2)cc1 | -16.9% | -5.7%
Cc1cc(OCC(=O)N(Cc2sccc2C)C2CCS(=O)(=O)C2)ccc1Cl (stereo not given) | ? | -7.1%
CCOc1ccc(-c2cnc(NCc3ccc(C(F)(F)F)cc3)n2C)cc1 | -1.4% | -2.9%
Cc1ccc(-n2c(=O)c3ccccc3n(CC(=O)Nc3cccc(C(F)(F)F)c3)c2=O)cc1 | -4.2% | -7.8%
C(=C\c1nc2ccccc2[nH]1)/c1ccccc1 | 20µM* | -20.8%
CCOc1ccc(-c2nc(SCC(=O)Nc3cc(F)ccc3F)n3[nH]c(=O)cc3n2)cc1 | -9.4% | 2.4%
O=C(Nc1ccc(Cl)c(Cl)c1)Nc1ccc(N2CCCC2)c(S(=O)(=O)Nc2ccccc2Cl)c1 | ? | -0.9%
CN(C)c1cccc(C(=O)OC(C(=O)Nc2ccc(Cl)cc2C(F)(F)F)c2ccccc2)c1 (stereo not given) | ? | -10.7%
Cc1nn(-c2ccccc2)c(Cl)c1C1C(C#N)=C(N)Oc2c1c(=O)oc1ccccc21 (stereo not given) | 15.8µM* | -0.9%
CC(=O)c1cc(-c2ccccc2)n(CC(=O)NCc2ccccc2C)c1C | 2.9% | 0.6%
O=C(c1ccncc1)N1CCC2(CC1)CCN(C(c1ccccc1)c1ccccc1)CC2 | 6.0% | -4.4%
COc1cccc(C(=O)NC2=NCCS2)c1 | -5.0% | 0.3%
O=C(CNc1cc(S(=O)(=O)N2CCCC2)ccc1OCC(F)(F)F)Nc1ccc(SC(F)F)cc1 | 15.8µM* | -8.0%
Cc1cccc(NC(=O)N[C@@H]2N=C(c3ccccc3)c3ccccc3N(CC(=O)c3ccccc3C)C2=O)c1 | 31.6µM* | -2.1%
CCN(CC)S(=O)(=O)c1ccc2c(c1)N(CC(=O)Nc1cccc(C(C)=O)c1)C(=O)CO2 | -5.8% | -2.4%
CN(C)S(=O)(=O)c1ccc2c(c1)N(CC(=O)NCc1ccccc1)C(=O)C1CCCCN21 (stereo not given) | 2.2% | -1.9%
COc1ccccc1NC(=O)CN1C(=O)C2(SCC(=O)N2c2ccc(C)c(C)c2)c2ccccc21 (stereo not given) | -20.5% | -2.3%
COc1ccc(-c2cc(-c3cccs3)c(C#N)c(SCC(=O)NCc3ccco3)n2)cc1 | 7.94µM* | -6.9%
Cc1ccccc1Nc1nnc(SCc2cc([N+](=O)[O-])cc3c2OCOC3)s1 | 12.6µM* | 0.8%
SMILES | Cruzain inh noDet | Cruzain Triton
Clc1ccc(-c2nnc(SCc3nc4ccccc4[nH]3)o2)c(Cl)c1 | 3.3% | 6.31µM*
CN1CCN(c2ncc3c(n2)CCN(Cc2cc(Br)cs2)C3)CC1 | -11.1% | -7.8%
Cc1ccc(-c2nnn(CC(=O)N(c3ccccc3)C(C(=O)NC(C)(C)C)c3cccs3)n2)o1 (stereo not given) | 6.31µM* | 0.4%
Cc1ccc(NC(=O)Cn2cc(C(=O)c3ccco3)c3ccccc32)cc1 | -2.0% | -4.3%
CCOC(=O)c1cc([N+](=O)[O-])sc1NC(=O)c1ccc(S(=O)(=O)N2CC3(C)CC2CC(C)(C)C3)cc1 (stereo not given) | 3.98µM* | -2.5%
CCOC(=O)c1sc(Nc2nc3c(OC)cccc3s2)cc1C | -2.0% | -12.9%
CC(C)COc1ccc(C(=O)Nc2scc(-c3ccc(Cl)cc3Cl)c2C(N)=O)cc1 | 10µM* | -18.4%
Cc1cc(-c2ccc(C)c(S(=O)(=O)N(C(C)C)C3CCCCC3)c2)on1 | -6.3% | -7.4%
CCCC(C)C(=O)Nc1nc(C)c(-c2csc(Nc3ccc(Cl)cc3)n2)s1 (stereo not given) | 10µM* | 2.5%
COc1cccc(C2CC(c3cccs3)=NN2C(=O)CSc2nc3ccccc3s2)c1OC (stereo not given) | 12.6µM* | ?
COc1ccc(OC)c(C2=NS(=O)(=O)N(C)C(C(=O)Nc3ccc(F)cc3F)=C2)c1 | 5.6% | -2.9%

Source: PubChem
